PubChem BioAssay AID504582 (Broad Institute, 2011)
Screen size: about 340,000 compounds; about 2,300 (0.68%) were called active. The entries come from a sample that favours actives as a whole. Unmarked numbers belong to inactive results. No stated cut-off is given here; in the data, active means growth rescue above about 28% (passing the limit was not always enough); inconclusive means no clear call, values can overlap the other calls.

Assay: rescue of yeast from PfHsp40 toxicity, primary screen, S. cerevisiae, ATP luminescence (AID 504582);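 further: yeast W303a lacking pdr1 and pdr3 grown in galactose medium; growth measured after three days at 30 °C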
Details: S. cerevisiae expressing PfHsp40, growth rescue, at 12.5 µM, active compounds read high
Work on `O=C(CN(c1ccc2c(c1)OCCO2)S(=O)(=O)c1ccccc1)Nc1ccc2c(c1)OCO2` yielded a growth rescue of 0.974%. In the case of `CC(NC(=O)c1ccco1)C(=O)Nc1nc(-c2ccccn2)cs1` (stereo unspecified), the growth rescue was -0.236%. `C[C@H](NC(=O)c1ccccc1Cl)C(=O)OCCOc1cccc(Cl)c1` gave a growth rescue of 4.16%. For `Cc1cc(S(=O)(=O)NC2CCCC2)ccc1-n1cnnn1`, the growth rescue was 0.47%. In the case of `COCCCNS(=O)(=O)c1cccc(S(=O)(=O)c2cccc(S(=O)(=O)NCCCOC)c2)c1`, the growth rescue was -1.18%. In the case of `O=C(c1cn(-c2ccccc2)nc1-c1cccnc1)N1CCN(S(=O)(=O)c2ccccc2F)CC1`, the growth rescue was -0.533%. With `COc1cc(C#Cc2ccc3cc(CCCO)oc(=O)c3c2)cc(OC)c1` the growth rescue was 45.9% (active). In the case of `Cn1c(CCC(=O)OCC(=O)NCc2ccccc2Cl)nc(=O)c2ccccc21`, the growth rescue was 1.08%. With `Cc1cccc(-c2nc(Nc3ccc(O)cc3)c3ccccc3n2)c1` the growth rescue was 101% (active). In the case of `CC/C(=N\NC(=O)c1ccccc1O)c1c(O)n(Cc2ccccc2)c(=O)[nH]c1=O`, the growth rescue was 44.8% (active). With `COc1ccc(-c2cc(=O)oc3cc(OC(C)C(=O)Nc4ccc(CN5CCOCC5)cc4)ccc23)cc1` (stereo unspecified) the growth rescue was 0.401%. Work on `C/C(=N\NC(=O)c1ccc(NS(=O)(=O)c2cccs2)cc1)c1ccc2ccccc2c1` yielded a growth rescue of -0.368%. Work on `CCOc1cccc(NC(=O)Cn2nc(-c3ccc4c(c3)OCCO4)ccc2=O)c1` yielded a growth rescue of 1.19%. For `CN(c1ccc(C(=O)NCCC2=CCCCC2)cc1)S(C)(=O)=O`, the growth rescue was -0.452%. Work on `O=C(c1ccc2c(c1)OCO2)N1CCNc2ccccc2C1` yielded a growth rescue of -1.38%. In the case of `COc1ccc(NC(=O)N2CCCC(c3nc(-c4ccc(F)cc4)no3)C2)cc1` (stereo unspecified), the growth rescue was 0.883%. With `CCC(C(=O)NCCC(C)C)N(Cc1ccccc1Cl)C(=O)c1snc(C(N)=O)c1N` (stereo unspecified) the growth rescue was 0.982%. In the case of `COC(=O)Cc1cc(=O)n(-c2nc3ccccc3s2)[nH]1`, the growth rescue was 103% (active). Work on `CN(C)Cc1c(O)ccc2c(=O)c(-c3ccccc3Cl)coc12` yielded a growth rescue of -1.86%. Work on `CC1(C)C2CCC1(C)C(OC(=O)CCn1ccnc1)C2` (stereo unspecified) yielded a growth rescue of -1.93%. Compound `Cc1cc(C(=O)CCC(=O)NNC(=O)c2ccccc2O)c(C)s1` has a growth rescue of -0.863%. Compound `O=C(OCC(=O)c1cccs1)c1ccc([N+](=O)[O-])o1` has a growth rescue of -1.26%. With `CC(=O)Nc1ccccc1NC(=O)c1cc(C)cc(C)c1` the growth rescue was 51.5% (active). With `CC1=CC(C)(C)NC(=S)N1NC(=O)c1ccccc1Cl` the growth rescue was 0.305%. Work on `CC(=O)N1N=C(c2ccncc2)OC1(Cc1ccccc1)Cc1ccccc1` yielded a growth rescue of -0.493%. In the case of `Cc1ccsc1-c1nc(CSCC(=O)NCCN2CCCC2)c(C)o1`, the growth rescue was 35.6% (active).
